Experimental findings from PubChem BioAssay (NCI) are described below.

Experiment in all cases: NCI-60 one-dose screen, 48 h (100 = growth as untreated, 0 = no growth, -100 = all killed)
Common to all, as to conditions: 10 µM unless noted

The test system of assay [1] is NCI-H23 lung.
In assay [2] the test system is NCI-H226 lung.
For assay [3], the system named is NCI-H322M lung.
Assay [4] relates to HOP-62 NSCLC.
In assay [5] the test system is NCI-H460 lung.
Assay [6] deals with HOP-92 NSCLC.
For assay [7], the system named is NCI-H522 lung.
The test system of assay [8] is A549/ATCC NSCLC.
Assay [9] has as its system 786-0 renal.
Assay [10] has as its system COLO 205 colon.
In assay [11] the test system is DU-145 prostate.
For assay [12], the system named is K-562 leukemia.
For assay [13], the system named is MALME-3M melanoma.
For assay [14], the system named is MDA-MB-231 breast.
Assay [15] concerns RXF 393 renal.
Assay [16] has as its system SF-268 CNS.
The test system of assay [17] is SF-295 CNS.
For assay [18], the system named is SF-539 CNS.
Assay [19] concerns UACC-257 melanoma.
Assay [20] concerns M14 melanoma.

Molecules are shown by their SMILES. About 83,000 compounds went through this panel and 20% of them were active in at least one assay; those are over-represented in the sample as a whole.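 Single-dose data. Exposure time 48 hours. Values below 10 considered active.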 Unmarked numbers belong to inactive results. Calls of active or inactive are those of the source.

In the case of `CN(C)S(=O)(=O)c1ccc(-c2nc(C(Cl)Cl)nc3cc(-c4ccc(F)cc4)nn23)cc1`, the growth was -3.27% (active) in assay [1]; 45.4% in [2]; 31% in assay [3]; 9.75% (active) in assay [4]; 1.94% (active) in assay [5]; 14.6% in assay [6]. For the same compound, the growth in [7] was -16.5% (active); in assay [8] it was 7.5% (active); in [9], 72.6%; in assay [10], 2.25% (active); in assay [11] it was 5.97% (active); in assay [12] it was 8.44% (active). The growth in assay [13] was -11.5% (active); in [14], 1.26% (active); in assay [15] it was -19.2% (active); in assay [16] it was 19.4%; in assay [17], 21.8%; in [18] it was 31.7%. Moreover, the growth in [19] was 52.4%; in assay [20], 1.95% (active).

In the case of `CC(C)Sc1nc(-c2ccccc2)c(C#N)c(N2CCOCC2)n1`, the growth in assay [1] is 65%; in [2] it was 55.1%; in assay [3], 38.1%; in assay [4], 63.7%; in assay [5] it was 42.2%; in [6] it was 73.2%. Besides, the growth is 82.5% in assay [7]; 37.2% in assay [8]; 11.9% in assay [9]; 74% in [10]; 83.1% in assay [11]; 62.4% in [12]. Besides, the growth in assay [13] was 36.5%; in [14] it was 63.7%; in [15], 45.7%; in [16], 79%; in assay [17], 51.1%; in assay [18], 50.2%. Besides, the growth in assay [19] is 97.5%; in [20], 96.9%.

On to `Oc1ccc(-c2nc3ccc(/C(=N\N=C\c4ccc(Cl)cc4)c4ccccc4)cc3[nH]2)cc1`, for which the growth in assay [1] was 94.8%; in assay [2], 80.7%; in assay [3] it was 93.7%; in [4], 100%; in assay [5], 86.4%; in assay [6] it was 118%. Moreover, the growth in assay [7] is 74.6%; in [8], 89.2%; in assay [9] it was 66.5%; in assay [10], 54%; in assay [11], 88.3%; in [12], 70.8%. Also, the growth in [13] was 101%; in assay [14], 91.1%; in [15], 93.5%; in assay [16], 90.9%; in assay [17] it was 82.6%; in assay [18], 87%. Moreover, the growth is 92% in [19] and 63.5% in assay [20].

In the case of `CCCCCCN1C=C/C(=C\C(=O)n2ccc3ccccc32)c2ccccc21`, the growth is 9.61% (active) in assay [1]; 52.9% in assay [2]; 93.5% in assay [3]; 89.6% in assay [4]; 87.7% in [5]; 82.6% in [6]. The growth in assay [7] is 57.7%; in assay [8] it was 84.3%; in assay [9], 86.6%; in [10] it was 87.3%; in assay [11], 74%; in [12], 31.8%. Besides, the growth was 70.6% in [13]; 73% in [14]; 74.3% in assay [15]; 80.9% in assay [16]; 34.4% in [17]; 87% in assay [18]. Besides, the growth is 71.6% in [19] and 78.5% in [20].

With `C#Cc1nc(/C=C/C(=O)NO)cs1`, the growth is -86.7% (active) in assay [1]; 75.8% in [2]; 82.5% in [3]; 48.5% in assay [4]; 63.4% in [5]; -79.5% (active) in assay [6]. Moreover, the growth in assay [7] was -60% (active); in assay [8] it was 69.6%; in assay [9] it was -76.5% (active); in assay [10], 79.8%; in assay [11], -59.8% (active); in assay [12], 10.2%. Besides, the growth in assay [13] was -30.5% (active); in [14], -48.6% (active); in assay [15], -68.9% (active); in assay [16], 52.9%; in assay [17], 46.3%; in assay [18], -87.3% (active). Besides, the growth in assay [19] was 42.6%; in assay [20] it was 70.3%.

On to `CN(C)S(=O)(=O)c1ccc(-c2nc(C(Cl)Cl)nc3cc(-c4ccccc4)nn23)cc1`, for which the growth in assay [1] was 85%; in assay [2], 96%; in assay [3], 99%; in [4], 70.7%; in assay [5], 89%; in [6], 79%. The growth is 89.6% in assay [7]; 82.6% in assay [8]; 90.6% in [9]; 69.5% in assay [10]; 79.2% in [11]; 52.2% in assay [12]. The growth in assay [13] was 15.3%; in [14], 48.8%; in [15] it was 84.4%; in assay [16], 88.2%; in assay [17], 86.7%; in assay [18] it was 77.8%. Also, the growth is 105% in assay [19] and 74% in assay [20].

Take `COC(=O)CNC(=O)c1cccc(-c2cc(=O)c3c(OC)c(OC)c(OC)cc3o2)c1`: the growth was 98.1% in assay [1]; 95.8% in assay [2]; 85.4% in assay [3]; 119% in assay [4]; 98.7% in assay [5]; 67.6% in assay [6]. Besides, the growth is 99.6% in [7]; 101% in assay [8]; 104% in [9]; 114% in assay [10]; 108% in [11]; 125% in assay [12]. The growth is 95.2% in assay [13]; 101% in assay [14]; 99.4% in assay [15]; 101% in assay [16]; 101% in [17]; 103% in [18]. In addition, the growth in [19] and in assay [20] was 103% each time.
